Screens: PubChem, several laboratories
PAFAH2 inh: PAFAH2 enzyme inhibitors, primary screen, biochemical, fluorescence polarization, human | Platelet-activating factor acetylhydrolase 2, cytoplasmic (Homo sapiens), Q99487 | AID 492956, 2010 | recombinant PAFAH2, FP-rhodamine activity probe | inhibition, % at 3.39 µM | hit rate 0.99% among 340,000;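 active = inhibition above the mean over all tested compounds plus 3 SD, cut at about 30% in these data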;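 note: inhibitors block probe labeling of enzyme so polarization drops; 0% = enzyme with DMSO and 100% = wells lacking PAFAH2 protein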
PAFAH1B2 FP inh: PAFAH1B2 enzyme inhibitors, primary screen, biochemical, fluorescence polarization, human; Platelet-activating factor acetylhydrolase IB subunit alpha2 (Homo sapiens), P68402; recombinant PAFAH1B2, FP-rhodamine activity probe; inhibition, % at 3.39 µM; hit rate 1.2% among 340,000; AID 492953, 2010;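 active = inhibition above the mean of all tested compounds plus 3 SD, cut at about 24% in these data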;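 note: 0% = enzyme with DMSO and 100% = wells lacking PAFAH1B2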
Pemphigus Ab inh: inhibitors of pemphigus antibody binding to DSG3, primary screen, biochemical, bead-based, flow cytometry, scFv-GFP. Desmoglein-3 (Homo sapiens), P32926. DSG3-coupled beads, scFv-anti-DSG3-GFP binding; active compounds read low. binding (percent of control), % at 10 µM. hit rate 0.48% among 310,000;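 active = binding more than 3 SD below its plate's average and above zero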;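 note: hits lower antibody fragment binding to DSG3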
pPAFAH FP inh: pPAFAH enzyme inhibitors, primary screen, biochemical, fluorescence polarization, human | Platelet-activating factor acetylhydrolase (Homo sapiens), Q13093 | recombinant pPAFAH, FP-rhodamine probe fluorescence polarization | inhibition, % at 3.39 µM | hit rate 1.5% among 330,000;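 active = inhibition above the mean inhibition across the screen plus 3 SD, cut at about 25% in these data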;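 note: inhibitors block binding of the rhodamine activity-based probe so polarization drops; 0% = enzyme with DMSO and 100% = wells lacking pPAFAH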
Target sequence (Q13093 whole entry, looked up): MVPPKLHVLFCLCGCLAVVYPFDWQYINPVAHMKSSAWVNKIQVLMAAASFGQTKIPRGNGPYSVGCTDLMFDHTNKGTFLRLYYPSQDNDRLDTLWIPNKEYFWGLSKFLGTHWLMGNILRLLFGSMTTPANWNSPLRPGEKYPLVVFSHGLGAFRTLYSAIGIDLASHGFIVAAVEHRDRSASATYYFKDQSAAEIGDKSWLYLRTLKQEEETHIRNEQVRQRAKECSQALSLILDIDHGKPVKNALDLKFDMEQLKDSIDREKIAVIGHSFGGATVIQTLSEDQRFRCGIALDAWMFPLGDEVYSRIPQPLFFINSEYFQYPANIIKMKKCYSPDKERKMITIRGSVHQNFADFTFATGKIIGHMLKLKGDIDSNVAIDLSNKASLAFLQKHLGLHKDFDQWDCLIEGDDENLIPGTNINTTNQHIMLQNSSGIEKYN
M18AAP inhibitor: PfM18AAP inhibitors, malaria aminopeptidase, primary screen, biochemical, QFRET, recombinant enzyme; M18 aspartyl aminopeptidase (Plasmodium falciparum 3D7); H-Glu-NHMec fluorogenic cleavage; inhibition, % at 7.35 µM; hit rate 1.2% among 290,000; AID 1822, 2009;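 active = inhibition above the campaign mean inhibition over all tested compounds plus 3 SD, cut at about 28% in these data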;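 note: 0% = plate median of test compound wells and 100% = 2 mM ZnCl2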
PAFAH1B3 FP inh: PAFAH1B3 enzyme inhibitors, primary screen, biochemical, fluorescence polarization, human | Platelet-activating factor acetylhydrolase IB subunit alpha1 (Homo sapiens), Q15102 | recombinant PAFAH1B3, FP-rhodamine probe | inhibition, % at 3.39 µM | hit rate 0.28% among 340,000 | AID 492972, 2010;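 active = inhibition above the screen-wide average of all tested compounds plus 3 SD, cut at about 25% in these data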;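 note: 0% = enzyme with DMSO only and 100% = wells lacking PAFAH1B3 protein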
* = called active by the depositor; . = no result given. A selection: hits, their analogues and other compounds. The true share with any hit is near 3.8%.

SMILES	PAFAH2 inh	PAFAH1B2 FP inh	Pemphigus Ab inh	pPAFAH FP inh	M18AAP inhibitor	PAFAH1B3 FP inh
Cc1ccc2c(C)c(C(=O)N(C)Cc3nccn3C)oc2c1C	-3	-3	110	3	8	2
Cc1cc(C)nc(SCc2ccc(C(=O)N/N=C/c3cccc(O)c3O)cc2)n1	0	21	.	32*	18	37*
Cc1ccc(Cc2cnc(NC(=O)C3CCCO3)s2)cc1 (stereo unspecified)	-1	28*	.	10	-5	4
Nc1cc2nsnc2cc1Br	56*	43*	96	4	9	59*
COc1ccc(C(CNC(=O)c2ccc(NS(=O)(=O)c3ccc(F)c(C)c3)cc2)N2CCCC2)cc1 (stereo unspecified)	0	6	136	.	.	4
Cc1ccc(C(=O)NNC(=O)c2ccc(S(=O)(=O)N3CCCCC3)cc2)cc1	0	7	84	-6	.	-1
O=C(N/N=C\c1cccc([N+](=O)[O-])c1O)C1COc2ccccc2O1 (stereo unspecified)	2	2	31*	10	23	11
O=C(NCCc1ccc(Cl)cc1)c1ccc(=O)[nH]c1	-5	30*	125	-5	-7	-4
Cc1ccc(C(=O)NC(C)C2CC3CCC2C3)cc1 (stereo unspecified)	.	.	107	-2	.	.
COc1cc(OC)cc(C(=O)OCC(=O)Nc2cccc(S(=O)(=O)NC3=NCCCCC3)c2)c1	-7	8	94	2	.	8
COC(=O)c1ccc(-c2sc3nc(N4CCOCC4)c4c(c3c2N)CC(C)(C)OC4)o1	3	-1	38*	2	-1	5
Nc1nc(-c2ccc(Br)cc2)cs1	3	83*	160	8	3	6
O=C(CN(C(=O)CNC(=O)c1cccs1)c1ccccc1)NC1CCCCC1	5	-3	103	3	3	-3
COc1cc(C(c2c(C(=O)O)[nH]c3ccccc23)c2c(C(=O)O)[nH]c3ccccc23)ccc1OCc1ccccc1	26	57*	105	18	2	8
Cc1ccc2c(c1)-c1ccccc1S(=O)(=O)N2	-2	10	100	10	-3	2
CC(=O)OC[C@]12CC[C@H]3[C@@](C)(CC[C@H]4C(C)(C)CCC[C@]34C)[C@@H]1C[C@H](C1=CC(=O)O[C@@H]1OC(C)=O)O2	.	.	.	45*	.	.
CC(C)(c1ccc(O)cc1)c1ccc(O)cc1	-4	48*	102	-9	-5	9
O=C(COc1ccccc1Cl)Nc1ccc(N2CCCC2)cc1	3	-2	108	58*	19	3
Cc1c(Br)c(=O)oc2c(Br)c(O)ccc12	4	2	94	1	6	7
Cc1nn(-c2ccccc2)c(Cl)c1/C=N/NC(=O)c1ccccc1NS(=O)(=O)c1cccs1	-4	1	102	33*	1	8
O=C(COC(=O)/C=C/c1ccc([N+](=O)[O-])cc1)NCc1ccccc1	-1	-2	.	4	-3	1
CCN(C(=O)CSc1ncccc1C(=O)O)C1CCCCC1	-5	29*	96	-7	3	6
CC1Sc2ccc(S(=O)(=O)CCC(=O)NCc3ccccc3)cc2NC1=O (stereo unspecified)	-1	4	97	3	0	-4
COc1ccccc1N1CCN(C(=O)C2CCC(CNS(=O)(=O)c3ccc(NC(C)=O)cc3)CC2)CC1 (stereo unspecified)	-6	1	94	.	-6	1
Cc1ccc(/C=c2\sc3nc(-c4ccccc4Br)nn3c2=O)o1	13	7	106	24	14	-2
SMILES	PAFAH2 inh	PAFAH1B2 FP inh	Pemphigus Ab inh	pPAFAH FP inh	M18AAP inhibitor	PAFAH1B3 FP inh
Cc1ccsc1C(=O)OCC(=O)Nc1ccc(Cl)cc1C(F)(F)F	51*	3	82	33*	-1	1
C=C[C@]1(C)C=C2CCC3[C@](C)(CCC[C@@]3(C)C(=O)O)C2CC1 (stereo partly specified)	43*	68*	106	9	.	11
CC(C)(C)NC(=O)NC(=O)C[n+]1ccc(Cc2ccc([N+](=O)[O-])cc2)cc1	-3	-1	93	4	-7	1
O=C1CC2(CCN(C(=O)c3ccc(Br)cc3)CC2)Oc2ccccc21	2	3	99	1	.	4
O=C(Nc1cccc(S(=O)(=O)N2CCCCC2)c1)[C@@H]1CCCN1S(=O)(=O)c1ccccc1C(F)(F)F	-5	-4	104	.	.	2
O=C(O/N=C1/CCSc2ccccc21)c1ccc(F)cc1	47*	24*	94	10	-12	10
CCOCC(=O)OCC(=O)NC12CC3CC(CC(C3)C1)C2	1	-2	112	-2	4	2
Cc1onc(-c2ccccc2)c1C(=O)OCC(=O)c1ccc(F)cc1	.	.	103	.	.	.
CCC1(C)Cc2c(sc3nnn(Cc4ccccc4Cl)c(=O)c23)CO1 (stereo unspecified)	-2	1	97	5	5	-4
CCOC(=O)c1cc(=O)n2[nH]c(-c3ccc(C)cc3)cc2n1	0	3	101	2	-8	7
Cc1[nH]n(-c2ncc(-c3ccc(Cl)cc3)s2)c(=O)c1C(c1ccc(Cl)cc1)C(C#N)C#N (stereo unspecified)	25	7	100	29*	1	13
Cc1nnc(SCC(=O)Nc2sc3c(c2C(N)=O)CCCC3)[nH]c1=O	19	17	84	3	29*	2
Cc1c(C(=O)O)cccc1-c1ccc(/C=N/Nc2ccc(Br)cc2)o1	20	3	103	26*	-18	6
CC(C)/C=C/C(=O)N1CCC(N2CCC(C(=O)NCC3CCCO3)CC2)CC1 (stereo unspecified)	.	.	100	.	.	.
CC(Oc1ccc2c(-c3ccccc3)cc(=O)oc2c1)C(=O)NC(Cc1c[nH]c2ccc(O)cc12)C(=O)O (stereo unspecified)	-2	71*	101	15	-20	7
NS(=O)(=O)c1cccc(NC(=O)COC(=O)CNC(=O)c2ccc(-c3ccccc3)cc2)c1	-3	-3	95	-8	.	0
COC(=O)c1cc(NS(=O)(=O)c2ccc(N3CCCCCC3)c([N+](=O)[O-])c2)cc(C(=O)OC)c1	6	33*	104	9	-11	4
CC(=O)Nc1nc2c(F)cccc2s1	-1	1	112	-3	1	4
COc1cccc2sc(Nc3nnc(-c4cccs4)o3)nc12	9	-2	99	10	4	2
OCCN1CCN(C(=S)c2ccc(Br)cc2)CC1	-1	3	101	3	30*	-5
[O-][n+]1onc2c1CCC(=N/O)/C2=N\Nc1ccccc1	.	.	.	41*	4	.
